Where “and” joins values, the source holds several entries; their conditions need not be identical. Equal values may be shown once. Records with an inconclusive call do not appear. Calls of active or inactive are those of the source. Calls come from the whole dose curve; as a rule, active = well fitted curve in the direction sought with a large enough effect; inconclusive = small, poorly fitted or top-dose-only effect, or another doubt; inactive = no such curve, though single readings can be large; an effect the other way counts as inactive or inconclusive.
Legend:
[1] = biological target: Cellular tumor antigen p53 (Homo sapiens) (UniProt P04637); test: Primary qHTS for small molecule compounds that upregulate eGFP-tagged delta133p53alpha (in N-terminal) cells. (AID 2060322); conditions: NCI-H358 eGFP-delta133p53alpha fluorescence, 24 h; activation: hits give high values; note: nearly all actives have a fitted effect of over 75% in size; note: potency is the fitted concentration of half-maximal effect;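 for activation: series mostly up to about 56 µM; 0% = DMSO vehicle and 100% = reference activator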
Procedure, shortened: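 NCI-H358 cells pre-induced 24 h with 10 ng/ml doxycycline to express N-terminal eGFP-delta133p53alpha, then dosed 24 h at 37C without doxycycline; fixed, Hoechst-stained, GFP intensity by laser scanning cytometry, normalized to DMSO (0%) and 57.5 uM 5-azacytidine (100%).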

[2] = biological target: Aldehyde dehydrogenase, mitochondrial (Homo sapiens) (UniProt P05091); test: qHTS for Inhibitors of the Aldehyde Dehydrogenase Family (ALDH2) Primary screen (AID 2061308);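 note: plate controls were vehicle for no effect and reference inhibitor for full effect; nearly all actives have a fitted effect of over 55% in size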
[3] = biological target: Retinaldehyde dehydrogenase 3 (Homo sapiens) (UniProt P47895); test: qHTS for Inhibitors of the Aldehyde Dehydrogenase Family (ALDH1A3) Validation screen (AID 2061312); note: nearly all actives have a fitted effect of over 45% in size; note: potency is the fitted concentration of half-maximal effect; for activity change, negative = inhibition: % is set by controls: 0 for no effect and ±100 for the full control effect
[4] = biological target: Retinaldehyde dehydrogenase 3 (Homo sapiens) (UniProt P47895); test: qHTS for Inhibitors of the Aldehyde Dehydrogenase Family (ALDH1A3) Primary screen (AID 2061315);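 note: plate controls were DMSO vehicle for no effect and reference inhibitor for full effect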
[5] = BET inhibitor-based combinations targeting novel dependencies in MECOM-rearranged (r) AML: SET-2 cell line (AID 2202231); conditions: SET-2 AML cells viability, CellTiter-Glo luminescence, 48 h; viability: hits give low values, concentration not given here; note: nearly all actives have a fitted effect of over 35% in size; note: potency is the fitted concentration of half-maximal effect;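 for viability: plate controls were DMSO treated cells for no effect and wells without cells for full effect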
Procedure, shortened: (§1)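 Each compound was tested at eleven concentrations on cells seeded at 500/well. After two days' incubation, ATP-based luminescence reported viability; responses relative to DMSO and blank wells yielded AUC and cell-line-centred Z-AUC.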

[6] = BET inhibitor-based combinations targeting novel dependencies in MECOM-rearranged (r) AML: OCI-AML3 cell line (AID 2202232); conditions: Potency: OCI-AML3 viability; note: nearly all actives have a fitted effect of over 35% in size; note: potency is the fitted concentration of half-maximal effect;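 for viability (% of control): series mostly up to about 46 µM; plate controls were DMSO vehicle wells for no effect and wells without cells for full effect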
Procedure, shortened: as §1

[7] = BET inhibitor-based combinations targeting novel dependencies in MECOM-rearranged (r) AML: HNT-34 cell line (AID 2202234); note: nearly all actives have a fitted effect of over 35% in size; note: potency is the fitted concentration of half-maximal effect;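 for viability (% of control): plate controls were vehicle wells for no effect and cell-free wells for full effect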
Procedure, shortened: (§2)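 First, 500 cells per well were seeded; next, drugs were pinned as 11-point doses; then plates sat 48 hr in the incubator; finally CellTiter-Glo was added and luminescence read, with AUC and Z-AUC computed.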

[8] = BET inhibitor-based combinations targeting novel dependencies in MECOM-rearranged (r) AML: UCSD-AML1 cell line (AID 2202235); note: nearly all actives have a fitted effect of over 40% in size; note: potency is the fitted concentration of half-maximal effect;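 for viability (% of control): series mostly up to about 46 µM; plate controls were DMSO vehicle wells for no effect and blank wells for full effect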
Procedure, shortened: as §2

[9] = BET inhibitor-based combinations targeting novel dependencies in MECOM-rearranged (r) AML: AML-191 cell line (AID 2202236; note: nearly all actives have a fitted effect of over 35% in size; note: potency is the fitted concentration of half-maximal effect;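 for viability (% of control): plate controls were vehicle wells for no effect and wells without cells for full effect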)
Procedure, shortened: as §1

[10] = BET inhibitor-based combinations targeting novel dependencies in MECOM-rearranged (r) AML: AML-194 cell line (AID 2202237; note: nearly all actives have a fitted effect of over 40% in size; note: potency is the fitted concentration of half-maximal effect;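 for viability (% of control): plate controls were vehicle wells for no effect and wells without cells for full effect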)
Procedure, shortened: as §1

[11] = BET inhibitor-based combinations targeting novel dependencies in MECOM-rearranged (r) AML: MV-4-11 cell line (AID 2202233); note: nearly all actives have a fitted effect of over 45% in size; note: potency is the fitted concentration of half-maximal effect
Procedure, shortened: as §2

Cellular tumor antigen p53 (Homo sapiens), sequence (P04637 whole entry, looked up): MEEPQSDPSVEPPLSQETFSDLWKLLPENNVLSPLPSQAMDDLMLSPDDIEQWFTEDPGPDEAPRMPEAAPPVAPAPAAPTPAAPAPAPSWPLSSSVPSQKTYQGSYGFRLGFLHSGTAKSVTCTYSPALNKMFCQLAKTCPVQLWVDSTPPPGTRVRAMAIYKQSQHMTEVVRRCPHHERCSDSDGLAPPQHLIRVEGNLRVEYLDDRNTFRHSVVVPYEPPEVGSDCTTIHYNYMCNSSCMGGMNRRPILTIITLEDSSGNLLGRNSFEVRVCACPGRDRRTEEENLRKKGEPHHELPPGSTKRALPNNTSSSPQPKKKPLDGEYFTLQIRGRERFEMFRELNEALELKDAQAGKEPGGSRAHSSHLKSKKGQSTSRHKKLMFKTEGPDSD

Cc1nnc(C(C)C)n1C1CC2CCC(C1)N2CC[C@H](NC(=O)C1CCC(F)(F)CC1)c1ccccc1 (some centres undefined)
inactive: activation [1] -6.68% | Potency [2] | Potency [3] | Potency [4] | viability [5] 113% | Potency [6] | Potency [7] | Potency [8] | Potency [9] | Potency [10]

CN1CC[C@@H](NC(=O)Nc2ccc(C#N)cc2)C[C@@H]1c1nc2ccccc2[nH]1
active: Potency [3] 3.98 µM
inactive: activation [1] -0.477% | Potency [2] | Potency [4] | viability [5] 117% | Potency [6] | Potency [8] | Potency [9] | Potency [10]

CCc1cccc2c3c([nH]c12)[C@@](CC)(CC(=O)O)OCC3
inactive: activation [1] -4.77% | Potency [2] | Potency [3] | Potency [4] | viability [5] 112% | Potency [6] | Potency [11] | Potency [9] | Potency [10]

CNC(=O)c1ccc(N2C(=S)N(c3cnc(C#N)c(C(F)(F)F)c3)C(=O)C23CCC3)cc1F
inactive: activation [1] -16.4% and 8.59% | Potency [2] | Potency [3] | Potency [4] | viability [5] 98% | Potency [11] | Potency [7] | Potency [8] | Potency [9] | Potency [10]

CCN(CCO)CCCC(C)Nc1ccnc2cc(Cl)ccc12 (centres undefined)
inactive: activation [1] 3.35% and 25.7% and 0.955% | activity change, negative = inhibition [2] 2.52% [at 5.59 µM] | activity change, negative = inhibition [3] 6.92% [at 9.14 µM] | activity change, negative = inhibition [4] 5.26% [at 5.59 µM] | viability [5] 104% | viability (% of control) [6] 48.6% [at 5.12 µM] | viability (% of control) [8] 97.7% [at 5.12 µM] | viability (% of control) [9] 74.5% [at 5.12 µM] | viability (% of control) [10] 88% [at 5.12 µM]

O=C(NCC(=O)N1CC[C@H](NC2CCC(O)(c3ccc(-c4ncccn4)cn3)CC2)C1)c1cccc(C(F)(F)F)c1 (some centres undefined)
inactive: activation [1] 5.25% | Potency [2] | Potency [3] | Potency [4] | viability [5] 98.1% | Potency [7] | Potency [8] | Potency [9]
active: Potency [11] 10.5 µM

COc1ccc(CCC(=O)Nc2nc3ccc(Cl)cc3s2)cc1OC
inactive: activation [1] 9.8% and 1.91% | Potency [2] | Potency [3] | Potency [4] | viability [5] 120% | Potency [6] | Potency [11] | Potency [8] | Potency [9] | Potency [10]

O=C(C(c1ccccc1)c1ccccc1)N1CCN(CC(O)COc2cccc3ncccc23)CC1 (centres undefined)
active: Potency [5] 20.9 µM | Potency [6] 11.8 µM | Potency [11] 18.6 µM | Potency [9] 18.6 µM
inactive: activation [1] 4.77% | Potency [2] | Potency [3] | Potency [4]

O=C(O)Cn1nnc(-c2cc(N3CCC(Oc4cc(F)ccc4Br)CC3)no2)n1
inactive: activation [1] 22.3% and 6.21% | Potency [2] | Potency [3] | Potency [4] | viability [5] 127% | Potency [11] | Potency [7] | Potency [9]

Cc1cc(-c2ncc(CC(=O)Nc3ccc(-c4cnccn4)cn3)cc2C)ccn1
inactive: activation [1] -9.46% and -6.68% | Potency [2] | Potency [3] | Potency [4] | Potency [10]
active: Potency [5] 11.8 µM | Potency [6] 8.33 µM | Potency [11] 8.33 µM | Potency [8] 26.3 µM

CC(=O)Nc1ccc([C@H](C)C(=O)Nc2ncc(C(C)C)s2)cc1
inactive: Potency [2] | Potency [3] | Potency [4]
active: Potency [1] 3.06 µM and 2.69 µM | Potency [5] 3.32 µM | Potency [11] 5.25 µM | Potency [7] 3.32 µM | Potency [8] 3.32 µM | Potency [9] 1.86 µM | Potency [10] 2.95 µM

Cn1cc(-c2ccc(F)c(C(F)(F)F)c2)nc1C1CCN(c2ncnc3[nH]ncc23)CC1
inactive: activation [1] 10% | Potency [2] | Potency [3] | Potency [4] | viability [5] 96.6% | Potency [10]
active: Potency [6] 0.742 µM

CC(C)(N)C(=O)N[C@H](COCc1ccccc1)C(=O)N1CCC2(CC1)CN(S(C)(=O)=O)c1ccccc12
inactive: activation [1] 18.6% and 11% | Potency [2] | Potency [3] | Potency [4] | viability [5] 104%
active: Potency [6] 11.8 µM | Potency [11] 10.5 µM | Potency [9] 20.9 µM

COc1ccc(-n2nc(C(N)=O)c3c2C(=O)N(c2ccc(N4CCCCC4=O)cc2)CC3)cc1
inactive: activation [1] 22.9% and -7.16% | Potency [2] | Potency [3] | Potency [4] | viability [5] 101% | Potency [6] | Potency [11] | Potency [9] | Potency [10]

Cc1cnc(Nc2cccc(CN3CCOCC3)c2)nc1Nc1cccc(S(=O)(=O)NC(C)(C)C)c1
active: Potency [5] 2.63 µM | Potency [11] 0.332 µM | Potency [7] 1.66 µM | Potency [8] 1.32 µM | Potency [9] 1.66 µM | Potency [10] 1.32 µM
inactive: activation [1] 11% | Potency [2] | Potency [3] | Potency [4]

CS(=O)(=O)c1ccc(-c2nnc(/C=C/c3nnc(-c4ccc(C#N)cc4)o3)n2-c2ccccc2Cl)nc1
active: Potency [11] 10.5 µM
inactive: activation [1] -4.77% | Potency [2] | Potency [3] | Potency [4] | viability [5] 111% | Potency [7] | Potency [8] | Potency [10]
